What was measured:
Settings in all cases: concentration: 1 μM, replicates: in singlicate; n = 1
PRKX = test system: PRKX
PRP4 = test system: PRP4
PYK2 = test system: T1, PYK2
T1 construct: gene PTK2B

QSK = test system: QSK
RAF1 = test system: RAF1
RET = test system: RET
RIOK1 = test system: RIOK1
RIOK2 = test system: RIOK2
RIOK3 = test system: RIOK3
RIPK1 = test system: RIPK1
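Note: KINOMEscan kinase panel screen.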

| Compound | %Inh (PRKX) | %Inh (PRP4) | %Inh (PYK2) | %Inh (QSK) | %Inh (RAF1) | %Inh (RET) | %Inh (RIOK1) | %Inh (RIOK2) | %Inh (RIOK3) | %Inh (RIPK1) |
| --- | --- | --- | --- | --- | --- | --- | --- | --- | --- | --- |
| Nc1ncnc2c1ncn2-c1cccc(F)c1 [SKF-97560] | 0% | 0% | 6% | 13% | 14% | 1% | 38% | 19% | 49% | 22% |
| Cc1ccccc1COc1cc(-n2cnc3cc(Cl)ccc32)sc1C(N)=O [GW813349] | 0% | 19% | 4% | 0% | 0% | 7% | 23% | 27% | 13% | 16% |
| COc1ccc(-c2cc3c(C)nc(N)nc3n([C@H]3CC[C@H](O)CC3)c2=O)cn1 | 0% | 0% | 0% | 0% | 0% | 0% | 0% | 0% | 0% | 0% |
| COc1cc2ncn(-c3cc(OCc4ccncc4Br)c(C(N)=O)s3)c2cc1OC [GW854278] | 26% | 0% | 7% | 2% | 7% | 20% | 38% | 14% | 39% | 3% |
| Nc1n[nH]c2ncc(-c3ccccc3)cc12 [SB-517081] | 0% | 24% | 0% | 1% | 0% | 12% | 6% | 0% | 4% | 0% |
| COc1cc2ncn(-c3cc(OCCCc4ccccc4)c(C(N)=O)s3)c2cc1OC [GSK205189] | 3% | 0% | 5% | 0% | 0% | 0% | 26% | 0% | 12% | 0% |
| O=C1NC(=O)C(c2ccccc2)=C1Nc1cccc(O)c1 [SB-390534] | 0% | 0% | 12% | 9% | 13% | 0% | 0% | 0% | 0% | 0% |
| Cc1nc(N(C)[C@H]2CN(C(=O)CC#N)CC[C@H]2C)c2cc[nH]c2n1 | 4% | 0% | 0% | 0% | 0% | 5% | 0% | 2% | 8% | 11% |
| Nc1ncnc2c1ncn2-c1ccc(Cl)cc1 [AH2635] | 0% | 36% | 21% | 0% | 1% | 9% | 51% | 0% | 35% | 17% |
| Cc1nn2c(=O)cc(N3CCOCC3)nc2n1Cc1cccc(Cl)c1Cl [GSK2342769] | 8% | 15% | 6% | 8% | 15% | 72% | 38% | 36% | 11% | 0% |
| Nc1nc(-c2ccccc2F)c(-c2ccnc3ccccc23)s1 [GW560459] | 4% | 33% | 0% | 0% | 8% | 0% | 40% | 52% | 25% | 0% |
| Cc1ccc(Oc2ccc(Nc3ncnc4cc[nH]c34)cc2C)cn1 | 2% | 46% | 9% | 13% | 5% | 8% | 100% | 0% | 24% | 0% |
| COc1ccc(-n2cnc3c(N)ncnc32)cc1 [SKF-97236] | 15% | 0% | 0% | 0% | 0% | 34% | 14% | 28% | 0% | 0% |
| CN1C(=O)C(Nc2cc(Cl)c(O)c(Cl)c2)=C(c2ccc(Cl)cc2)C1=O [SB-404321] | 0% | 17% | 1% | 0% | 10% | 0% | 0% | 0% | 0% | 0% |
| COC(=O)c1c(-c2ccccc2)c2cc(Br)ccc2c(=O)n1Cc1ccc(S(C)(=O)=O)cc1 | 28% | 0% | 6% | 0% | 27% | 16% | 0% | 19% | 0% | 0% |
| COc1cc(Nc2nccc(N3CCC(NC(=O)C4COc5ccccc5O4)C3)n2)cc(OC)c1OC (centres unmarked) [GSK1379761] | 15% | 32% | 18% | 2% | 7% | 2% | 66% | 0% | 43% | 7% |
| O=c1cc(N2CCOCC2)nc2n(Cc3ccc(F)c(Cl)c3)ccn12 [GSK2297099] | 20% | 17% | 0% | 2% | 54% | 0% | 5% | 18% | 14% | 1% |

From article PMC5540273 (PLoS ONE, 2017)
